Assay outcomes from PubChem BioAssay.
BAZ2B block: inhibitors of human BAZ2B bromodomain; AID 504333; Potency, µM (top dose mostly 114 µM), inactives show at the highest dose activity change, negative = inhibition, most hits filed as inhibitors; AlphaScreen BAZ2B-H3K14Ac peptide displacement; 360,000 compounds, 4.4% hits; note: potency is the fitted concentration of half-maximal effect; % is set by controls: 0 for no effect and ±100 for the full control effect; nearly all actives have a fitted effect of over 60% in size
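AlphaScreen luminescence quantifies BAZ2B engagement of H3K14Ac peptide; the protein and biotinylated peptide are both at 50 nM final, buffer PBS pH 7.4 with 0.01% Tween-20, all steps at room temperature.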
HP1b chromo inh: blocks HP1-beta chromodomain binding to methylated histone tails; P83916; AlphaScreen HP1-beta / biotin-H3K9me3 peptide binding; Potency, µM (doses to about 114 µM), without a hit: at the top dose activity change, negative = inhibition, most hits filed as inhibitors; 390,000 compounds, 0.56% hits; note: potency is the fitted concentration of half-maximal effect; nearly all actives have a fitted effect of over 70% in size
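Compound inhibition of the preformed complex between 50 nM HP1-beta and 50 nM biotinylated H3K9me3 peptide was read by AlphaScreen. Buffer was PBS pH 7.4 with 0.01% Tween-20. Incubations ran 30 min at room temperature, with 10 ug/mL donor/acceptor beads.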
Six1-Eya2 blk: inhibitors of human Six1/Eya2 interaction; Q15475+O00167; AlphaScreen GST-Six1/His-Eya2 binding, biochemical; hits give low values; activity change, % (no concentration beside the values); 360,000 compounds, 0.56% hits; in the data active = activity change below about -65%; inconclusive = mostly about -30% to -63%; note: % is set by controls: 0 for no effect and ±100 for the full control effect
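GST-Six1 + His-Eya2 (5X stock: 250/500 nM); Tris pH 8.0, 300 mM NaCl, 0.05% BSA, 0.02% Tween 20; GSH donor/Ni acceptor beads; 1 h 37 °C dark; AlphaScreen readout.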
JMJD2A Tudor inh: JMJD2A Tudor domain (human) inhibition; AlphaScreen JMJD2A-Tudor / H3K4me3 peptide binding; Potency, µM (titrated, usually from 114 µM), for inactives: at the top dose activity change, negative = inhibition, hits mostly inhibitors; 390,000 compounds, 4.4% hits; AID 504339; note: potency is the fitted concentration of half-maximal effect; % is set by controls: 0 for no effect and ±100 for the full control effect; nearly all actives have a fitted effect of over 50% in size
G9a block: G9a (human) methyltransferase inhibition. Q96KQ7. G9a H3K9 monomethylation, AlphaScreen, 2 h. Potency, µM (top dose mostly 102 µM), inactives show at the top dose activity, negative = inhibition, usual class: inhibitors. 350,000 compounds, 8.8% hits. AID 504332; note: potency is the fitted concentration of half-maximal effect; % is set by controls: 0 for no effect and ±100 for the full control effect; nearly all actives have a fitted effect of over 75% in size
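Compounds were preincubated with 20 nM G9a for 15 min, after which biotinylated H3K9 peptide (500 nM) and SAM (20 uM) started a 2 h room-temperature reaction. Monomethylated product was quantified by antibody-based AlphaScreen chemiluminescence.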
CtBP-E1A inh: CtBP/E1A binding inhibition | AlphaScreen GST-E1A/His-CtBP binding, 1536-well; hits give low values | 340,000 compounds, 0.49% hits | activity change, % (no concentration beside the values); in the data active = activity change below about -65%; inconclusive = mostly about -30% to -63%; note: % is set by controls: 0 for no effect and ±100 for the full control effect
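GST-E1A and His-tagged CtBP (125 nM each as 5X stock) were preincubated with pin-transferred compound for 2 h at 37 °C in the dark, then glutathione donor and nickel acceptor beads were added for 1 h before AlphaScreen reading.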
An asterisk follows results filed as active; ? = inconclusive; . = no result shown; ! = not active in a repeat; [ ] = dose if it differs, or a comment. In the library only some 10% were active in any assay of this set; here they are far more common. Unless noted, calls come from the whole dose curve; as a rule, active = well fitted inhibition curve with a large enough effect; inconclusive = small, poorly fitted or top-dose-only effect; inactive = no such curve, though single readings can be large or run the other way.

SMILES	BAZ2B block	HP1b chromo inh	Six1-Eya2 blk	JMJD2A Tudor inh	G9a block	CtBP-E1A inh
CCN(CC)C1=CC(=[N+]2CCCC2)CC(C)(C)C1	-1%	2%	13	1%	40µM*	-6
O=C(CCS(=O)(=O)c1cccc2nonc12)NC1CCCCCC1	2%	16%	1	-22%	-8%[2.33 µM]	-1
CCS(=O)(=O)C1=NSC2=NC(=O)/C(=C\c3ccc(OC(=O)c4ccco4)c(OC)c3)C(=N)N21	-39%	2%	-8	-35%	?	-10
Fc1ccccc1CN1CCC(Cc2ccccc2)CC1	?	?	12	0.89µM*	.	-12
Cc1cccc(N/N=C/c2ccc(O)c(O)c2O)c1	50µM*	?	-2	45µM*	1.1µM*	-5
Nc1nc(SCC(=O)N2N=C3/C(=C\c4ccco4)CCCC3C2c2ccco2)n[nH]1 (stereo not drawn)	.	-10%	-14	?	.	-3
COc1ccc(CCNC(=S)NCCc2c[nH]c3ccccc23)cc1	35µM*	-14%	-18	?	45µM*	.
Cc1ccc(NS(=O)(=O)c2ccc3c(c2)CCC(C)(C)O3)cc1C	.	.	.	-6%	.	.
Cc1ccc(Cn2cc(CCC(=O)NC3CCC(C)CC3)c3ccccc32)cc1 (stereo not drawn)	-22%	35%	.	-11%	1%[59 µM]	.
Cc1ccc(C(=O)Nc2ccccc2C(=O)NCc2ccco2)cc1S(=O)(=O)N1CCCCC1	-21%	8%	-6	?	16µM*	-8
COc1cc(NS(=O)(=O)c2ccc(NC(=S)NC(=O)c3ccco3)cc2)nc(OC)n1	?	10%	11	-12%	.	0
O=C(Nc1ncn[nH]1)c1ccc(Cl)cc1Cl	50µM*	33%	0	-26%	?	3
COc1ccc(NC(=O)c2cnc(Nc3ccc(C)c(Cl)c3)c3ccccc23)c(OC)c1	2%	32%	.	2%	0%[59 µM]	.
CNc1ncnc2ccc(-c3cccc(OC)c3)cc12	.	.	.	.	-4%[0.501 µM]	.
COC(=O)Nc1ccc(S(=O)(=O)N2CCC(C)CC2)cc1	11%	18%	1	-9%	17%[12.7 µM]	3
C=C(C)C(=O)Nc1cccc(C2=NOC3(C2)C[C@@H](C(N)=O)N(C(=O)c2cc([N+](=O)[O-])cc([N+](=O)[O-])c2)C3)c1 (stereo partly drawn)	28µM*	20µM*	-22	28µM*	?	1
CCCCCC(=O)Nc1cc(N(C)C)nc2ccccc12	12%	46%	-1	14%	1%[12.7 µM]	6
COc1cc(NC(=S)N2CCN(CCO)CC2)c(OC)cc1Cl	-7%	42%	-3	-1%	0%	-1
O=[N+]([O-])c1ccc2c(c1)nc1n2CCSC1	-1%	2%	8	-11%	?	1
FC(F)(F)c1cccc(CN2CCSCC2)c1	56µM*	?	1	22µM*	10µM*	-1
CCOC(=O)C1=C(O)C(=O)N(c2ccccc2)C1c1cccc([N+](=O)[O-])c1 (stereo not drawn)	-37%	4%	-11	-18%	.	.
CCc1ccccc1NC(=O)Nc1nnc(N(C)Cc2ccccc2)s1	-8%	32%	.	-13%	-5%[59 µM]	.
O=C(CN1C(=O)CCc2cc(S(=O)(=O)N3CCCCC3)ccc21)NCc1ccc(Cl)cc1	-1%	-2%	.	-32%	?	.
O=C(N/C(=C/c1ccco1)C(=O)N1CCCCCC1)c1ccccc1	2%	-15%	-3	-16%	45µM*	-17
COc1ccc(NC(=O)COc2ccc(-c3nn(C)c(=O)c4ccccc34)cc2)cc1	-9%	-6%	1	45µM*!	3%	8
